Calls of active or inactive are those of the source. The calls were made as follows: active = hit-call score of the fitted dose curve at least 0.9, where 1 is the maximum; inactive = score below 0.9.

In general, AC50 refers to the concentration at which the activity in the assay is half-maximal.

The assay is described as follows: CCTE_Shafer_MEA_dev_per_burst_spike_percent: CCTE's Neural Network Formation Assay for Percent of Spikes in a Burst, Shafer Lab (AID 2284032).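 As to AC50: fitted as a decrease in burst spike percentage below DMSO baseline.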 A digest of the protocol:
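Rat primary cortical neurons on 16-electrode MEA wells, dosed from plating day 0 for 12 days with renewal on DIV 5 and 9; spikes-in-bursts percentage averaged over bursting electrodes, collapsed as AUC across days 5, 7, 9, 12; loss direction versus DMSO.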
Take `O=S(=O)(O)CCC(F)(F)C(F)(F)C(F)(F)C(F)(F)C(F)(F)C(F)(F)C(F)(F)C(F)(F)F`: the outcome was inactive. Still for that read-out and setting: next, `NC(=O)C(F)(F)C(F)(F)C(F)(F)F`: “inactive”; `O=S(=O)(O)CCC(F)(F)C(F)(F)C(F)(F)C(F)(F)F`: “inactive”; `CNS(=O)(=O)C(F)(F)C(F)(F)C(F)(F)C(F)(F)C(F)(F)C(F)(F)C(F)(F)C(F)(F)F`: “inactive”. Consider `C=CC(=O)OCC(F)(F)C(F)(F)C(F)(F)COC(=O)C=C`, for which the half-maximal activity concentration (AC50) is 4.39 µM (active). For `OC(O)C(F)(F)C(F)(F)F`, the call was inactive. `OCC(F)(F)C(F)(F)C(F)(F)C(F)(F)C(F)(F)C(F)(F)C(F)(F)C(F)(F)CO`: the call was inactive. Take `NC(=O)C(F)(F)C(F)(F)C(F)(F)C(F)(F)C(N)=O`: the outcome was inactive. Same read-out and setting: next, `CCN(CCO)S(=O)(=O)C(F)(F)C(F)(F)C(F)(F)C(F)(F)C(F)(F)C(F)(F)C(F)(F)C(F)(F)F`: “inactive”; `C=CC(=O)OCCC(F)(F)C(F)(F)C(F)(F)C(F)(F)F`: “inactive”.

As for `OCC(O)CC(F)(F)C(F)(F)C(F)(F)C(F)(F)F` (centres undefined), the compound was classed as inactive. For the compound `O=C(O)C(F)(F)C(F)(F)C(F)(F)OC(F)(F)F`, the compound was called inactive. The same measure, in the same setting: next, `OCC(F)(F)C(F)(F)C(F)(F)CO`: “inactive”; `FC(F)(F)C(F)(F)C(F)(F)C(F)(F)C(F)(F)C(F)(F)C(F)(F)CCI`: “inactive”; `NC(=O)C(F)(F)C(F)(F)C(F)(F)C(F)F`: “inactive”. Take `CO[Si](C)(CCC(F)(F)C(F)(F)C(F)(F)C(F)(F)C(F)(F)C(F)(F)F)OC`: the outcome was inactive. Same read-out and setting: next, `NC(O)(C(F)(F)F)C(F)(F)F`: “inactive”. The same measure, in the same setting: next, `OCCCCC(F)(F)C(F)(F)C(F)(F)C(F)(F)F`: “inactive”. Same read-out and setting: the same measure for `OCC(F)(F)C(F)(F)C(F)(F)C(F)(F)C(F)(F)C(F)(F)CO`: “inactive”.
